Assay outcomes from PubChem BioAssay.
Shown are actives, neighbours in structure and some others; about 3.4% of the full set was active somewhere.
proKLK7 act = proKLK7 zymogen activators, primary screen, biochemical, fluorescence intensity; Kallikrein-7 (Homo sapiens), P49862; purified proKLK7, EDANS-DABCYL substrate fluorescence; 100% is mature enzyme control, 0% vehicle; activation, % at 7 µM; 370,000 tested, 0.9% active; AID 652039, 2013;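 active = activation above the mean of all tested compounds plus 3 SD, computed per campaign excluding outliers beyond control limits, cut at about 13% in these data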
Target sequence (P49862 whole entry, looked up): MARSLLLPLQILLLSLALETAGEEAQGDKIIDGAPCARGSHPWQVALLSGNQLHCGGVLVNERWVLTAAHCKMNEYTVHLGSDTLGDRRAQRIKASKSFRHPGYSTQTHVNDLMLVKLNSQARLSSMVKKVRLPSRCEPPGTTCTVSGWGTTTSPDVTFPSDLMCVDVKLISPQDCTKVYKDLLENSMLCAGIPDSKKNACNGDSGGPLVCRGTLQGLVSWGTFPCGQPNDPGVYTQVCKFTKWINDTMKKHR
PLC-beta3 inh = human PLC-beta3 inhibitors, primary screen, biochemical, fluorescence. 1-phosphatidylinositol 4,5-bisphosphate phosphodiesterase beta-3 (Homo sapiens), Q01970. 370,000 tested, 0.18% active. Purified PLC-beta3, fluorogenic substrate. inhibition, % at 12.2 µM; in the data active = inhibition above about 11%;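 note: 0% = median of compound wells on plate and 100% = full blocker control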
ADAM17 inh = ADAM17 inhibitors, primary screen, biochemical, QFRET; recombinant ADAM17, EDANS/DABCYL FRET peptide cleavage; inhibition, % at 6.95 µM; 370,000 tested, 0.83% active; AID 720648, 2013;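 active = inhibition above the mean of compounds lying between control limits plus 3 SD, set per campaign, cut at about 8.5% in these data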;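 note: 0% = DMSO-only wells as the low control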
HGIII-sPLA2 inh = human group III sPLA2 inhibitors, primary screen, biochemical, QFRET, BODIPY PC-A2 liposome substrate | QFRET BODIPY PC-A2 liposome hydrolysis, fluorescence | inhibition, % at 12.2 µM | Group 3 secretory phospholipase A2 (Homo sapiens), Q9NZ20 | 370,000 tested, 0.56% active;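 active = inhibition above mean plus 3 SD of compounds lying within the high and low control bounds, cut at about 19% in these data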;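 note: 0% = median of test compound wells and 100% = no enzyme DMSO wells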
PLCg1 inh = PLC-gamma1 enzyme inhibitors, primary screen, biochemical, fluorescence, purified enzyme; inhibition, % at 12.2 µM; fluorogenic substrate; 370,000 tested, 0.84% active; AID 720700, 2013; in the data active = inhibition above about 9.5%
ADAM10 inh = human ADAM10 inhibitors, primary screen, biochemical, QFRET, HTS; Disintegrin and metalloproteinase domain-containing protein 10 (Homo sapiens), O14672; recombinant ADAM10, EDANS/DABCYL FRET peptide cleavage, 3 h; inhibition, % at 7 µM; 370,000 tested, 0.62% active; AID 720582, 2013;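 active = inhibition above a per-campaign cutoff equal to the mean of compounds falling between control-based bounds plus 3 SD, cut at about 20% in these data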;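 note: 0% = DMSO wells while the 100% control is not disclosed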
ADAM10 confirm = human ADAM10 inhibitors, confirmation, biochemical, QFRET, triplicate. shares compounds with ADAM10 inh. ADAM10 QFRET peptide cleavage, EDANS fluorescence. inhibition, % at 6.95 µM. 2,100 tested, 1% active;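 active = inhibition above about 20% chosen separately for each screening run, limit read from the data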;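 note: 0% = DMSO wells and 100% = marimastat wells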
ADAM17 ctr = ADAM17 inhibitors, counter-screen for ADAM10 exosite inhibitor project, biochemical, QFRET, high throughput; ADAM17 QFRET peptide cleavage, EDANS fluorescence; inhibition, % at 6.95 µM; 2,100 tested, 0.5% active; shares compounds with ADAM10 inh; AID 743214, 2013;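 active = mean triplicate inhibition above the solvent-only control wells' mean plus 3 SD, cut at about 12% in these data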;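 note: 0% = DMSO wells and 100% = marimastat wells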
Numbers without * were called inactive.

CCCC[C@H]1C2CC(OC(=O)Nc3cccc(Br)c3)C(C2)[C@H]2CCCCN21 (some centres not stated) was read as proKLK7 act 0, PLC-beta3 inh -6, ADAM17 inh -3, HGIII-sPLA2 inh -6, PLCg1 inh 0 and ADAM10 inh -6.
For CCc1cc(C(=O)Cc2ccc(F)cc2)c(O)cc1O the results were proKLK7 act -2, PLC-beta3 inh -54, ADAM17 inh 9, HGIII-sPLA2 inh -55, PLCg1 inh -32, ADAM10 inh 23*, ADAM10 confirm 2 and ADAM17 ctr 2.
O=C1CCC[C@H]2C[C@H](NCc3ccc(Cl)c(C(F)(F)F)c3)CC[C@]23CCCN13 was read as PLC-beta3 inh 0, ADAM17 inh 0, HGIII-sPLA2 inh 0, PLCg1 inh -1 and ADAM10 inh 4.
`CC(NC(=O)COC(=O)Cc1ccccc1[N+](=O)[O-])c1ccccc1` (configuration not stated) gave proKLK7 act 0, PLC-beta3 inh -1, ADAM17 inh -1, HGIII-sPLA2 inh -3, PLCg1 inh 5 and ADAM10 inh 4.
For CCC(C)NC(=O)CN1C(=O)C2CCCCN2C(=O)c2ccccc21 (configuration not stated) the results were proKLK7 act 1, PLC-beta3 inh 0, ADAM17 inh -4, HGIII-sPLA2 inh 0, PLCg1 inh -2 and ADAM10 inh -13.
CCO[C@H]1OC(C(=O)NCc2ccccc2)=C[C@@H](c2ccc(C(F)(F)F)cc2)[C@@H]1CCCO was read as proKLK7 act 0, PLC-beta3 inh 2, ADAM17 inh 2, HGIII-sPLA2 inh -10, PLCg1 inh 2, ADAM10 inh 22*, ADAM10 confirm -1 and ADAM17 ctr 0.
Screening Cc1ccc(-n2c(SCC(=O)N/N=C/C=C\c3ccco3)nnc2-c2ccccc2)cc1 returned proKLK7 act 0, PLC-beta3 inh -1, ADAM17 inh 3, HGIII-sPLA2 inh -14, PLCg1 inh -2 and ADAM10 inh 5.
`Clc1ccccc1C1CC(c2ccccc2)Nc2ncnn21` (configuration not stated) gave proKLK7 act 0, PLC-beta3 inh -3, ADAM17 inh -3, HGIII-sPLA2 inh 13, PLCg1 inh 3, ADAM10 inh 92*, ADAM10 confirm 2 and ADAM17 ctr -1.
O=c1c2ccccc2c(-c2ccc(O)cc2)nn1-c1cccc(C(F)(F)F)c1 was read as proKLK7 act -3, PLC-beta3 inh -40, ADAM17 inh 12*, HGIII-sPLA2 inh -23, PLCg1 inh -27, ADAM10 inh 21*, ADAM10 confirm 6 and ADAM17 ctr 2.
Cc1ccccc1-n1nc(-c2ccc(N)cc2)cc1N was read as proKLK7 act -2, PLC-beta3 inh -33, ADAM17 inh 6, HGIII-sPLA2 inh 11, PLCg1 inh -23, ADAM10 inh 42*, ADAM10 confirm 3 and ADAM17 ctr 0.
`Cc1ccc(Cl)cc1NC(=S)NCCCSC1CCCCC1` gave proKLK7 act 1, PLC-beta3 inh -6, ADAM17 inh 2, HGIII-sPLA2 inh -4, PLCg1 inh 1, ADAM10 inh 22*, ADAM10 confirm 2 and ADAM17 ctr 1.
Screening COc1ccc(S(=O)(=O)N2CCN(C(=O)c3ccc([N+](=O)[O-])o3)CC2)cc1 returned proKLK7 act -1, PLC-beta3 inh 5, ADAM17 inh 5, HGIII-sPLA2 inh 5, PLCg1 inh 9, ADAM10 inh 21*, ADAM10 confirm 1 and ADAM17 ctr 1.
Screening COc1cccc(NC(=O)Nc2nc3ncccn3c2-c2ccc(F)c(F)c2)c1 returned proKLK7 act 4, PLC-beta3 inh inactive, ADAM17 inh -69, HGIII-sPLA2 inh 9, PLCg1 inh -496 and ADAM10 inh -253.
For COc1ccc(CNC(=O)c2cc(-c3ccccc3)c(N3CCOCC3)s2)cc1OC the results were proKLK7 act 0, PLC-beta3 inh -11, ADAM17 inh 7, HGIII-sPLA2 inh 4, PLCg1 inh -10 and ADAM10 inh 8.
`Cc1ccc(S(=O)(=O)Nc2ccc3c(c2)CCC3)cc1` gave proKLK7 act -1, PLC-beta3 inh -2, ADAM17 inh 3, HGIII-sPLA2 inh -15, PLCg1 inh -1 and ADAM10 inh 5.
For CCOC(=O)c1cnn(CCOC(=O)c2cccs2)c1NC(=O)c1cccs1 the results were proKLK7 act 0, PLC-beta3 inh 6, ADAM17 inh -2, HGIII-sPLA2 inh -1, PLCg1 inh -1 and ADAM10 inh 2.
Screening CC(Nc1nc(-c2ccccc2)nc2ccccc12)c1ccccc1 (configuration not stated) returned proKLK7 act 0, PLC-beta3 inh -7, ADAM17 inh 11*, HGIII-sPLA2 inh -21, PLCg1 inh -3, ADAM10 inh 29*, ADAM10 confirm 9 and ADAM17 ctr 3.
Screening O=C(COC(=O)C1CCN(c2ccc(C(F)(F)F)cn2)CC1)Nc1ccc(Cl)cc1 returned proKLK7 act 0, PLC-beta3 inh -17, ADAM17 inh 7, HGIII-sPLA2 inh -17, PLCg1 inh -5, ADAM10 inh 27*, ADAM10 confirm 9 and ADAM17 ctr 4.
